Screens as filed in PubChem BioAssay.
BAZ2B inh – inhibitors of human BAZ2B bromodomain; Q9UIF8; AlphaScreen BAZ2B-H3K14Ac peptide displacement; Potency, µM (titrated, usually from 114 µM), for inactives: top-dose activity change, negative = inhibition, actives largely listed as inhibitors; 360,000 compounds, 4.4% hits; further: potency means the concentration at half of the fitted maximal effect; on the % scale 0 is the no-effect control and ±100 the full control effect; nearly all actives have a fitted effect of over 60% in size
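In this displacement format the biotinylated H3(5-23) peptide acetylated at Lys14 serves as ligand at 50 nM, with BAZ2B at 50 nM in PBS pH 7.4 containing 0.01% Tween-20. Donor and acceptor beads are 10 ug/mL final.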
JMJD2A Tudor inh – JMJD2A Tudor domain (human) inhibition; O75164; AlphaScreen JMJD2A-Tudor / H3K4me3 peptide binding; Potency, µM (series often up to 114 µM), inactives show at the top dose activity change, negative = inhibition, usual class: inhibitors; 390,000 compounds, 4.4% hits; AID 504339; further: potency means the concentration at half of the fitted maximal effect; on the % scale 0 is the no-effect control and ±100 the full control effect; nearly all actives have a fitted effect of over 50% in size
TDP1 inh – inhibitors of human tyrosyl-DNA phosphodiesterase TDP1; Q9NUW8; AID 485290; 350,000 compounds, 0.28% hits; recombinant TDP1, AlphaScreen DNA substrate cleavage; Potency, µM (series often up to 130 µM), for the others: top-dose activity change, negative = inhibition, actives largely listed as inhibitors; further: potency means the concentration at half of the fitted maximal effect; on the % scale 0 is the no-effect control and ±100 the full control effect; nearly all actives have a fitted effect of over 40% in size
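AlphaScreen read-out: signal falls as enzyme removes the 3' tyrosine-FITC from a 5'-biotinylated DNA oligo (15 nM, 5 min, RT). Enzyme was E. coli-made recombinant Tdp1 at 1 nM, exposed to compound for 15 min beforehand; beads 10 ug/ml, 10 min.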
Six1-Eya2 blk – Six1/Eya2 interaction inhibition; Q15475+O00167; AlphaScreen GST-Six1/His-Eya2 binding, biochemical; stronger effect = lower value; activity change, % (test concentration not listed); 360,000 compounds, 0.56% hits; in the data active means activity change below about -65%; inconclusive means mostly about -30% to -63%; further: on the % scale 0 is the no-effect control and ±100 the full control effect
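Six1/Eya2 binding was read as AlphaScreen signal after compounds were pinned into GST-Six1 plus His-tagged Eya2 (5X stock 250/500 nM) in pH 8.0 Tris/NaCl/TCEP buffer, beads added, then incubated 1 h, 37 C, dark.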
HP1b chromo inh – HP1-beta chromodomain-methylated histone interaction inhibition; P83916; AlphaScreen HP1-beta / biotin-H3K9me3 peptide binding; Potency, µM (doses to about 114 µM), for inactives: top-dose activity change, negative = inhibition, usual class: inhibitors; 390,000 compounds, 0.56% hits; AID 540317; further: potency means the concentration at half of the fitted maximal effect; nearly all actives have a fitted effect of over 70% in size
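HP1-beta protein (50 nM final) preincubated 30 min at room temperature with biotinylated H3(1-18)K9me3 peptide (50 nM) in PBS pH 7.4, 0.01% Tween-20, then compound added for 30 min. AlphaScreen streptavidin donor/nickel chelate acceptor beads (10 ug/mL final), 30 min dark, luminescence read.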
CtBP-E1A blk – CtBP/E1A binding inhibition | activity change, % (no concentration beside the values) | 340,000 compounds, 0.49% hits | AlphaScreen GST-E1A/His-CtBP binding, 1536-well; stronger effect = lower value; in the data active means activity change below about -65%; inconclusive means mostly about -30% to -63%; further: on the % scale 0 is the no-effect control and ±100 the full control effect
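Homogeneous bead-based format: GST-tagged E1A captured on glutathione donor beads, His-tagged CtBP on nickel acceptor beads; compounds precede bead addition by 2 h at 37 °C.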
* hit, by the source's call; [ ] = dose if it differs, or a comment. A selection: hits, their analogues and other compounds. The true share with any hit is near 5.3%. Unless noted, the call rests on the fitted dose curve; in most records, active means well fitted inhibition curve with a large enough effect; inconclusive means small, poorly fitted or top-dose-only effect; inactive means no such curve, though single readings can be large or run the other way.

What do the screens show for `CC(C)CC(=O)Nc1ccc2nc(SCC(=O)N3CCc4ccccc43)sc2c1`?
BAZ2B inh: 4.1%; JMJD2A Tudor inh: -24.5%; TDP1 inh: 3.6%; HP1b chromo inh: 20.8%

How did Cc1cc(C)cc(OCC(=O)NNC(=O)c2ccccn2)c1 do in these assays?
BAZ2B inh: inconclusive; JMJD2A Tudor inh: -21.5%; TDP1 inh: -3.3%[56.1 µM]; Six1-Eya2 blk: -67.9*; HP1b chromo inh: inconclusive

What do the screens show for `O=C(CCc1nnc2ccc(NCc3ccco3)nn12)N1CCN(c2ccccc2F)CC1`?
BAZ2B inh: 70.8µM*; JMJD2A Tudor inh: inconclusive; TDP1 inh: -0.3%; Six1-Eya2 blk: -4.7; HP1b chromo inh: 30.1%; CtBP-E1A blk: -3.8

What do the screens show for `Brc1ccc(-c2nn3c(-c4ccco4)nnc3s2)o1`?
BAZ2B inh: 50.1µM*; JMJD2A Tudor inh: inconclusive; Six1-Eya2 blk: inconclusive; HP1b chromo inh: 1.8%; CtBP-E1A blk: inconclusive

Results for Cc1ccccc1-c1nc(CS(=O)(=O)CC(=O)N2CCN(c3ccccc3)CC2)c(C)o1 ?
BAZ2B inh: inconclusive; JMJD2A Tudor inh: -27.9%; TDP1 inh: 3.5%; HP1b chromo inh: 0.9%

How did COCCCNCCCCOc1ccc(OCc2ccccc2)cc1 do in these assays?
BAZ2B inh: 44.7µM*; JMJD2A Tudor inh: 20µM*; TDP1 inh: -7.1%; Six1-Eya2 blk: -1.6; HP1b chromo inh: inconclusive

Results for Cc1cccc(-c2ncc(CN3CCN(CC(C)C)C(CCO)C3)cn2)c1 (stereo not drawn) ?
BAZ2B inh: -19.0%; JMJD2A Tudor inh: 17.8µM*; TDP1 inh: 4.8%; Six1-Eya2 blk: 7.3; HP1b chromo inh: 10.6%; CtBP-E1A blk: 8.4

How did COc1ccc(OCC(=O)OCCNC(=O)c2cccnc2)cc1 do in these assays?
BAZ2B inh: inconclusive; JMJD2A Tudor inh: 50.1µM*; TDP1 inh: 5.3%; Six1-Eya2 blk: 13.2; HP1b chromo inh: 22.0%; CtBP-E1A blk: 7.1

What do the screens show for `COC(=O)c1ccc(COc2ccc(C)cc2[N+](=O)[O-])o1`?
BAZ2B inh: -15.8%; JMJD2A Tudor inh: -14.2%; TDP1 inh: 4.1%; Six1-Eya2 blk: -8.7; HP1b chromo inh: 5.8%; CtBP-E1A blk: 4.0

Results for CCOC(=O)Cn1c(=O)n(-c2ccc(Cl)cc2)c2nc(-c3ccc(Cl)cc3)nc(C(N)=O)c21 ?
BAZ2B inh: -2.1%; JMJD2A Tudor inh: -26.8%; TDP1 inh: 4.1%; HP1b chromo inh: 9.0%[57 µM]

How did CCCN1CCCc2cc(CN(CCCN3CCOCC3)C(=O)Nc3ccc(OCC)cc3)ccc21 do in these assays?
BAZ2B inh: 39.8µM*; JMJD2A Tudor inh: 28.2µM*; TDP1 inh: 0.0%; Six1-Eya2 blk: inconclusive; HP1b chromo inh: inconclusive; CtBP-E1A blk: -9.4

What do the screens show for `CC(C)C(=O)NC(=S)/C=C1/N(C)c2ccccc2C1(C)C`?
BAZ2B inh: 31.6µM*; JMJD2A Tudor inh: 39.8µM*; TDP1 inh: 9.2%; Six1-Eya2 blk: inconclusive; HP1b chromo inh: 50.1µM*; CtBP-E1A blk: -11.5

How did CCOC(=O)c1nc(Nc2ccc(N3CCC(C)CC3)cc2)c2ccccc2n1 do in these assays?
BAZ2B inh: 39.8µM*; JMJD2A Tudor inh: 28.2µM*; Six1-Eya2 blk: inconclusive; HP1b chromo inh: inconclusive; CtBP-E1A blk: -0.9

How did CC1Cc2cc(S(=O)(=O)CCC(=O)Nc3cccc(F)c3)ccc2N1C(=O)C1CC1 (stereo not drawn) do in these assays?
BAZ2B inh: -11.7%; JMJD2A Tudor inh: -17.6%; TDP1 inh: 2.8%; HP1b chromo inh: -3.9%

How did Cc1ccccc1CCNC(=O)C1CCN(S(=O)(=O)c2ccc(-n3cnnn3)cc2)CC1 do in these assays?
BAZ2B inh: -1.0%; JMJD2A Tudor inh: 3.4%; TDP1 inh: 3.6%; Six1-Eya2 blk: -3.6; HP1b chromo inh: 37.9%; CtBP-E1A blk: 0.2

How did Cc1ccc(C)c(N2N=C(C(=O)O)CCC2=O)c1 do in these assays?
BAZ2B inh: -19.5%; JMJD2A Tudor inh: -7.4%; Six1-Eya2 blk: 8.6; HP1b chromo inh: inconclusive; CtBP-E1A blk: 1.0

Results for COc1ccccc1CNC(=O)c1cnc2sc(N3CCOCC3)nn2c1=O ?
BAZ2B inh: -16.4%; JMJD2A Tudor inh: -7.3%; TDP1 inh: 0.6%; HP1b chromo inh: 48.3%

Results for CCOc1cc(C2CC(=O)N3CN(C4CCCCC4)CSC3=C2C#N)ccc1O (stereo not drawn) ?
BAZ2B inh: -25.0%; JMJD2A Tudor inh: 79.4µM*; TDP1 inh: 3.3%; Six1-Eya2 blk: 5.7; HP1b chromo inh: inconclusive; CtBP-E1A blk: -5.5

How did COc1cccc(/C=N/NC(=O)CCn2cnc3ccccc32)c1 do in these assays?
BAZ2B inh: -5.6%; JMJD2A Tudor inh: -10.0%; TDP1 inh: 9.6%; Six1-Eya2 blk: -2.3; HP1b chromo inh: 12.3%; CtBP-E1A blk: -0.9

What do the screens show for `O=C(Nc1cccc([N+](=O)[O-])c1)c1cnccn1`?
BAZ2B inh: 50.1µM*; JMJD2A Tudor inh: inconclusive; TDP1 inh: -5.3%; Six1-Eya2 blk: -9.5; HP1b chromo inh: 16.7%; CtBP-E1A blk: -0.2

How did OC(CNC1CCCc2ccccc21)COc1c(Cl)cccc1Cl (stereo not drawn) do in these assays?
BAZ2B inh: 39.8µM*; JMJD2A Tudor inh: 5.62µM*; TDP1 inh: 2.7%; Six1-Eya2 blk: 5.7; HP1b chromo inh: 6.8%; CtBP-E1A blk: 5.3

How did c1ccc(-c2ccccc2OCCCN2CCOCC2)cc1 do in these assays?
BAZ2B inh: 17.8µM*; JMJD2A Tudor inh: 7.94µM*; TDP1 inh: 2.4%; Six1-Eya2 blk: 2.7; HP1b chromo inh: inconclusive

Results for FC(F)(F)c1cccc(-n2cc(-c3ccccc3)c3c(N4CCCCC4)ncnc32)c1 ?
BAZ2B inh: -18.2%; JMJD2A Tudor inh: -22.0%; TDP1 inh: 5.2%; HP1b chromo inh: 12.0%

How did O=C1C(O)=CC(=C(c2ccccc2)c2ccccc2)c2ccccc21 do in these assays?
JMJD2A Tudor inh: 14.1µM*; Six1-Eya2 blk: inconclusive; HP1b chromo inh: 12.6µM*; CtBP-E1A blk: inconclusive
